Screens (PubChem)
An excerpt weighted towards active compounds, which were near 4.3% of everything screened.
TRPM1 prom inh = inhibitors of MITF-driven TRPM1 promoter in melanoma cells; SK-MEL-5 TRPM1 promoter luciferase, 24 h; hit rate 0.83% among 330,000; inhibition, % at 12.5 µM;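 active = mean inhibition across replicates of 60% or more, whatever share of single replicates reaches that level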
CHOP inh = blocks CHOP induction under ER stress; CHO-K1 CHOP-promoter luciferase, tunicamycin-induced, 15-18 h; inhibition, % at 10 µM; hit rate 3.8% among 220,000;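 active = compounds that reduced the stress-induced luciferase reporter signal by more than about 70% of percent inhibition, limit read from the data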
CF NFkB block = cystic fibrosis NF-kB activation inhibition; KKLEB NF-kB-GFP reporter, PAF-induced, GFP fluorescence overnight; hit rate 0.86% among 360,000; inhibition, % at 5 µM; AID 588850;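 active = at least 50% inhibition at 5 µM, scaled per plate between neutral and stimulator controls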;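 also: PAF is a Pseudomonas aeruginosa culture filtrate used as stimulus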
HIF-2a block = HIF-2a inhibition; 786-0 RCC cells HIF-2a reporter, luciferase luminescence, overnight; inhibition, % at 18.8 µM; hit rate 0.72% among 360,000; AID 624352;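 active = inhibition of the luminescence signal of 40% or more relative to plate controls, in a single-dose primary screen at 18.75 µM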
Peg3 prom inh = reduces Peg3 promoter-driven luciferase expression in HeLa; HeLa PEG-Prom luciferase reporter, luminescence, overnight; inhibition, % at 20 µM; hit rate 1.7% among 360,000;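 active = inhibition of at least 50% at 20 µM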
KKLEB tox = reduces viability of KKLEB cystic fibrosis airway cells; KKLEB CF airway cells viability, ATPlite luminescence, overnight; hits give low values; cells stimulated with P. aeruginosa culture filtrate; activity change (cytotoxicity), % at 5 µM; hit rate 0.36% among 360,000; AID 602141;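 active = corrected activity change at or below -50% at 5 µM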
Hits are given with their value; – = inactive; · = not tested or not shown; ! = a repeat was not active.

SMILES	TRPM1 prom inh	CHOP inh	CF NFkB block	HIF-2a block	Peg3 prom inh	KKLEB tox
COc1ccc(CNc2cccc(F)c2)cc1Br	–	86	–	–	–	–
Oc1ccccc1-c1nnc(COc2ccc(Cl)cc2Cl)o1	–	73	–	–	–	–
CCn1cc([N+](=O)[O-])c(C(=O)N2N=C(c3ccc(O)c(OC)c3)CC2c2ccccc2O)n1 (stereo unspecified)	–	–	–	–	–	–
COc1ccc(NC(=O)N[C@H]2C=C[C@@H](CC(=O)NC3CCC3)O[C@@H]2CO)cc1	·	·	·	–	·	·
CCOC(=O)c1ccc(Nc2sc(C(=O)c3cccc([N+](=O)[O-])c3)c(N)c2C#N)cc1	–	–	–	–	52	–
CCOC(=O)C1=C(c2ccccc2)OC(N)=C(C#N)C1c1ccc(Cl)s1 (stereo unspecified)	–	78	–	–	–	–
Cc1ccc(C(=O)OCC(=O)N(Cc2ccccc2)C(C)C)cc1C	–	·	–	–	–	–
COc1cccc(CN2CCC2(C)C(=O)Nc2cccc(Oc3ccccc3)c2)c1F (stereo unspecified)	·	·	–	–	52	–
O=C(Nc1ccccc1)Nc1ccc(Oc2cccnc2)nc1	–	–	–	–	–	–
CCCCn1nnnc1C(c1ccccc1)N1CCN(c2ccc(F)cc2)CC1 (stereo unspecified)	·	·	·	–	·	·
NC(=O)c1ccc(NC(=O)COC(=O)c2c[nH]c3ccccc23)cc1	–	·	–	–	–	–
Cc1ccc(C(=O)CCS(=O)(=O)c2ccc(Br)cc2)cc1	–	·	–	–	–	–
Cc1cc(OC(=O)c2cccs2)ccc1C(C)C	–	87.2	–	–	–	–
NS(=O)(=O)c1ccc(N/N=C/c2cn(-c3ccccc3)nc2-c2cccs2)cc1	–	–	–	–	–	–
O=C(O)c1ccc(Cl)c(NCc2cccs2)c1	–	·	–	–	–	–
CCCSc1ncnc2c1oc1ccccc12	–	–	–	–	–	–
Cc1ccc2nc(Cl)c(CNCc3ccccc3)cc2c1	–	–	–	–	–	–
Cc1nc(-c2cccnc2)sc1C(=O)Nc1ccc(Cl)cc1	–	81	–	–	–	–
Cc1ccc(NCc2nc3ccccc3n2C)cc1C	–	·	–	–	–	–
COc1cc(SC)ccc1C(=O)NCCOc1c(C)cc(C)cc1C	–	91.2	–	–	–	–
CC1(C)Cc2ccccc2-c2nnc(SCC(=O)N3CCc4ccccc43)n21	–	77	–	–	–	–
CCCCC(=O)NC(c1ccc(N(C)C)cc1)c1ccc2cccnc2c1O (stereo unspecified)	61	·	–	–	–	–
CC(C)(C)C(=O)Nc1cccc(-c2nc3ccccc3c(=O)o2)c1	–	–	–	–	–	–
CCCCN1C(=O)c2ccc(C(=O)Nc3cccc(C)c3C)cc2C1=O	–	76	–	–	–	–
NC(=O)c1ccc(C(F)(F)F)n(Cc2cccc(Cl)c2)c1=O	–	72	–	–	–	–
SMILES	TRPM1 prom inh	CHOP inh	CF NFkB block	HIF-2a block	Peg3 prom inh	KKLEB tox
O=C(Nc1ccc(NC(=O)c2ccco2)cc1)c1ccco1	–	·	–	–	–	–
CCC(C)NCCOc1ccc(C(C)(C)c2ccccc2)cc1 (stereo unspecified)	–	–	–	–	81	–
CC(NC(=O)Cn1ncc(Cl)c(Cl)c1=O)C12CC3CC(CC(C3)C1)C2 (stereo unspecified)	108	109	84	91	97	-78
Cc1cc(C(=O)CCl)c(C)n1CCc1ccc(F)cc1	88.3	–	–	–	56.0	–
CC1C(C)C(O)(c2ccccc2)CCN1C (stereo unspecified)	–	–	–	–	–	–
CCOC(=O)N1CCN(C(=O)CCN2C(=O)/C(=C\c3cccc(OC)c3)SC2=S)CC1	–	·	–	–	–	–
CC1(NCC(O)COc2cccc3[nH]ccc23)CCC(C(C)(C)NC(=O)CBr)CC1 (stereo unspecified)	·	–	·	·	·	·
Oc1c(C=Nc2ccccc2)sc(=S)n1Cc1ccccc1	–	80	–	–	–	–
CC(C)C(NC(=O)COc1ccc2ccccc2c1)C(=O)N/N=C/C=C/c1ccccc1 (stereo unspecified)	–	86	–	–	–	–
CC(C)(C)OC(=O)N1CCC(c2cc(=O)n3[nH]c(-c4ccc(Cl)cc4)cc3n2)CC1	·	70	–	–	–	–
CC1CCc2c(sc(NC(=O)Cn3cnc([N+](=O)[O-])n3)c2C(N)=O)C1 (stereo unspecified)	–	–	–	–	–	–
O=S(=O)(Nc1cc2nc3ccccc3nc2n1Cc1ccccc1)c1ccc(Cl)cc1	–	92.5	51.8	–	–	–
Cc1cc(C)c2c(N)c(C(=O)Nc3ccc([N+](=O)[O-])cc3)sc2n1	–	·	–	–	–	–
COc1ccc(C(=O)Nc2cccc(/C=C/c3nc4ccccc4c(=O)[nH]3)c2)cc1	–	91	–	–	–	–
O=C(O)CSc1nc(-c2ccc(Cl)cc2)nc2c1oc1ccccc12	–	74	–	–	–	–
O=c1/c(=C/c2ccc(O)cc2)sc2nc3cc(Br)cnc3n12	·	–	·	·	·	·
COc1ccc(CN(C)C(=O)c2cccc(NC(=O)CC3SC(N4CCCCC4)=NC3=O)c2)c(OC)c1 (stereo unspecified)	63	·	–	–	54	–
Cc1[nH]n(-c2ccc(F)cc2)c(=O)c1/C=N/c1sc2c(c1C#N)CCCC2	–	90	–	–	–	–
Cc1cc(=O)n2nc(N3CCC(C(=O)NCc4ccccc4Cl)CC3)sc2n1	–	·	–	–	–	–
COc1ccc(N2CCN(CC(=O)Nc3ncc(C)s3)CC2)cc1	–	·	–	–	–	–
Cc1cccc(NS(=O)(=O)c2ccc3oc(=O)ccc3c2)c1C	–	·	–	–	–	–
CCCCCCCCCc1nc2sc3c(c2c(=O)n1NC(=O)c1ccccc1[N+](=O)[O-])CC(C)(C)OC3	–	–	–	–	–	–
C=CCn1c(CNS(=O)(=O)c2ccc(Br)cc2)n[nH]c1=S	–	·	–	–	–	–
Cc1cccc(C(=O)N[C@H](C(=O)Nc2ncc(C)s2)C(C)C)c1	–	–	–	–	60	–
CC(C)C[C@H]1CN([C@@H](CC(C)C)CN2CCCC2CN2C(=S)NC[C@@H]2Cc2ccc(O)cc2)C(=S)N1CC1CCCCC1 (stereo partly specified)	–	·	–	–	72	–
SMILES	TRPM1 prom inh	CHOP inh	CF NFkB block	HIF-2a block	Peg3 prom inh	KKLEB tox
CN(c1ccccc1)c1ccc(/C=C(\CCC(=O)O)c2nc3ccccc3s2)cc1[N+](=O)[O-]	–	100	–	–	–	–
O=[N+]([O-])/C=C/c1c(OCc2ccccc2)ccc2ccccc12	98	110	61	95	101	-54
N#CC(C#N)=NNc1ccc(S(=O)(=O)N2CCCCC2)cc1	–	–	71.0	–	–	–
CCC(CC)N1CCN(S(=O)(=O)c2ccc(OC)cc2)CC1	–	·	–	–	–	–
Cc1ccc(C(NC(=O)NC(C)c2ccccc2)C(Cl)(Cl)Cl)cc1F (stereo unspecified)	–	86.5	–	–	–	–
COc1cc(CNC(=O)Nc2nc(C(N)Cc3ccc(C(F)(F)F)cc3)cs2)cc(OC)c1OC (stereo unspecified)	·	·	–	–	98	–
